# DT40 TDP1 CPT: growth inhibition of DT40 Tdp1-/-;hTDP1 cells with camptothecin (screen for TDP1 inhibitors); chicken DT40 Tdp1-/-;hTDP1 cells + 20 nM CPT, ATP luminescence, 48 h; Potency, µM (doses to about 46.2 µM), without a hit: at the top dose activity change, negative = growth inhibition, hits mostly inhibitors; 420,000 tested, 12% active; note: potency is the fitted concentration of half-maximal effect; nearly all actives have a fitted effect of over 55% in size
#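 Chicken DT40 Tdp1-/- cells stably complemented with human TDP1 were seeded at 400 cells/well in medium containing 20 nM camptothecin, exposed to pin-transferred compounds, and grown at 37 °C for at least 48 hr. Viability was read as ATP luminescence.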
# DT40 TDP1 no CPT: qHTS for Inhibitors of human tyrosyl-DNA phosphodiesterase 1 (TDP1): qHTS in cells in absence of CPT. DT40 Tdp1-/- hTDP1 cells, no CPT, ATP luminescence, 48 h. AID 686978, 2013. Potency, µM (series often up to 46.2 µM), for inactives: top-dose activity change, negative = growth inhibition, most hits filed as inhibitors. 420,000 tested, 15% active; note: potency is the fitted concentration of half-maximal effect; nearly all actives have a fitted effect of over 55% in size
#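 Cells were dispensed at 400 per well, compounds added by pin tool, plates incubated ≥48 hr at 37 °C, then CellTiter-Glo added for 30 min at room temperature before luminescence reading. Line: DT40 Tdp1-/- complemented with hTDP1; camptothecin omitted.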
# CtBP-E1A blk: inhibitors of CtBP/E1A interaction. 340,000 tested, 0.49% active. AlphaScreen GST-E1A/His-CtBP binding, 1536-well; stronger effect = lower value. activity change, % (concentration not given with the values); in the data active = activity change below about -65%; inconclusive = mostly about -30% to -63%
#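 In 5 uL wells, 23 nL compound meets equimolar GST-E1A and His-CtBP (5X stock 125 nM each) for 2 h, 37 °C. Beads (5X, 50 ug/mL) then 1 h, 37 °C, dark.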
# Six1-Eya2 blk: inhibitors of human Six1/Eya2 interaction. activity change, % (concentration not given with the values). 360,000 tested, 0.56% active. AlphaScreen GST-Six1/His-Eya2 binding, biochemical; stronger effect = lower value. Q15475+O00167; in the data active = activity change below about -65%; inconclusive = mostly about -30% to -63%
# Target sequence (O00167 whole entry, looked up): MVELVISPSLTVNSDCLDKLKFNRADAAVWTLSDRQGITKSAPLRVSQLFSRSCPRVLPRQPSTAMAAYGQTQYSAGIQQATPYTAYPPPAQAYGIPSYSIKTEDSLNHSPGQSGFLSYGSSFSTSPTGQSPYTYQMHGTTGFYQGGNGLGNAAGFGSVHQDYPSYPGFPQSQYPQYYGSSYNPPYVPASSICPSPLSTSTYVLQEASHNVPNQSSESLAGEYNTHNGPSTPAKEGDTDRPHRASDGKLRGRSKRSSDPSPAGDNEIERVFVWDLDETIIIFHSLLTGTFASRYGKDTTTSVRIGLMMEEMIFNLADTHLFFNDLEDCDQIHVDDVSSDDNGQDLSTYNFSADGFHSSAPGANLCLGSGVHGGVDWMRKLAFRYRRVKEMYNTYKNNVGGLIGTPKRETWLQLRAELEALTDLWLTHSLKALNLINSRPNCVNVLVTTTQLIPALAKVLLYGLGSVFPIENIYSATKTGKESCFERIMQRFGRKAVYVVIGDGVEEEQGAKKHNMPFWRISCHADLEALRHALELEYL
# Target sequence (Q15475 whole entry, looked up): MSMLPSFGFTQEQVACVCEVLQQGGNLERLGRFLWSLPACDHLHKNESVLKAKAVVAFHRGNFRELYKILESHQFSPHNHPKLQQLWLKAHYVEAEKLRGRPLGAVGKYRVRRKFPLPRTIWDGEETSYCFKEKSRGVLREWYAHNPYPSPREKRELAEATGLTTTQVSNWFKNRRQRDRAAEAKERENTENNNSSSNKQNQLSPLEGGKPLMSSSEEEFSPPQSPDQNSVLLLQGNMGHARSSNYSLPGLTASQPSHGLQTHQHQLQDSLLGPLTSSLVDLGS
#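 AlphaScreen luminescence read after one hour at 37 °C in darkness. Pin-transferred compounds met GST-Six1 and His-Eya2 protein (5X stock 250 nM/500 nM) plus glutathione donor and Ni-chelate acceptor beads (5X, 50 ug/mL).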
# TDP1 inh: TDP1 (human) enzyme inhibition | Q9NUW8 | recombinant TDP1, AlphaScreen DNA substrate cleavage | Potency, µM (series often up to 130 µM), without a hit: at the highest dose activity change, negative = inhibition, most hits filed as inhibitors | 350,000 tested, 0.28% active; note: potency is the fitted concentration of half-maximal effect; nearly all actives have a fitted effect of over 40% in size
#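 Compounds were preincubated with Tdp1 (1 nM final) for 15 min at room temperature before substrate (15 nM final) started a 5 min reaction; beads (10 ug/ml final) were then added for 10 min before AlphaScreen detection.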
# IL-1B inflam inh: inhibitors of inflammasome signaling (IL-1 beta secretion). THP-1 LPS/ATP IL-1B secretion, AlphaLISA, 16 h; stronger effect = lower value. activity change, % at 57.5 µM. 360,000 tested, 4.7% active. AID 743279; in the data active = activity change below about -50%; inconclusive = mostly about -30% to -49%
#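 THP-1 cells pretreated 1 hr with compounds (up to 57.5 uM final), then stimulated with LPS (250 ng/mL final) plus ATP (1.25 mM final); secreted IL-1B measured by AlphaLISA after 16 hr, decreased signal indicating inhibition.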
# Starred values were filed as active, the others as inactive; u = inconclusive; x = not tested or not shown; ! = a repeat was not active; [ ] = dose if it differs, or a comment. Only some compounds are listed: those with a hit (about 18% of all), similar ones and a draw of the others. Unless noted, calls come from the whole dose curve; as a rule, active = well fitted curve in the direction sought with a large enough effect; inconclusive = small, poorly fitted or top-dose-only effect, or another doubt; inactive = no such curve, though single readings can be large; an effect the other way counts as inactive or inconclusive. % is set by controls: 0 for no effect and ±100 for the full control effect.
SMILES,DT40 TDP1 CPT,DT40 TDP1 no CPT,CtBP-E1A blk,Six1-Eya2 blk,TDP1 inh,IL-1B inflam inh
O=C(CCC(=O)N1C[C@H]2C[C@@H](C1)c1cccc(=O)n1C2)NCc1ccc(F)cc1,11.8%,2.3%,2.1,-4.4,-9.9%,21.4
CCOc1nc(NC(C)C)nc(N2CC3CC(C2)c2cccc(=O)n2C3)n1 (centres undefined),18.4µM*,u,x,6.0,5.3%,15.2
S=P(N1CCOCC1)(N1CC1)N1CC1,5.17µM*,6.51µM*,3.4,5.8,x,4.8
CCCC12CN3CC(C)(CN(C1)C3c1c(C)[nH]c(=O)[nH]c1=O)C2=O (centres undefined),-3.4%,-23.5%,x,x,2.3%,x
Cc1cc(Cc2c(O)[nH]c(=S)[nH]c2=O)ccc1OC(C)C,-0.6%,-5.7%,x,3.2,4.1%,10.7
COc1ccc(C2=NCC(=S)Nc3ccc(Cl)cc32)cc1Cl,u,20.6µM*,x,1.8,0.0%,21.7
CC(C)C[C@H](NC(=O)[C@H](Cc1ccccc1)NC(=O)CNC(=O)[C@H](C)NC(=O)[C@@H](N)Cc1ccc(O)cc1)C(=O)O,2.4%[4.12 µM],-11.5%[4.12 µM],x,x,8.5%,x
CCC(C(=O)Nc1ccccc1F)N1C(=O)CN=C(c2ccccc2)c2ccccc21 (centres undefined),u,23.1µM*,x,x,-7.0%,x
CCCCCCCCCCCCCCCCOC[C@H](COP(=O)([O-])OCC[N+](C)(C)C)OC(C)=O,-16.5%[4.12 µM],-17.9%[4.12 µM],x,x,6.1%,x
CC(=O)Nc1ccc(C(c2c(O)c3ccccc3oc2=O)c2c(C)n(C)n(-c3ccccc3)c2=O)cc1 (centres undefined),4.9%,14.3%,-5.3,1.9,4.9%,0.0
CN(C(=O)Cc1ccc(Cl)c(Cl)c1)[C@H](CN1CCCC1)c1ccccc1,14.6µM*,11.6µM*,x,x,3.7%,x
COc1ccc(C2C(C#N)=C(N)Oc3n[nH]c(C)c32)cc1Cn1cc([N+](=O)[O-])cn1 (centres undefined),u,u,1.2,-7.4,5.7%,-20.6
CN(C)C=C1C(=O)N(C2CCCCC2)C(=O)N(C2CCCCC2)C1=O,16.4µM*,u,-1.3,8.8,2.5%,-6.8
CC[C@@]1(O)C(=O)OCc2c1cc1n(c2=O)Cc2cc3ccccc3nc2-1,0.0794µM*,0.0891µM*!,x,x,0.3%,x
Cc1ccc(NC(=O)C2C3CCCC2C3c2ccccc2)c(C)c1 (centres undefined),u,23.1µM*,0.0,30.8,-1.1%,-0.5
COC(=O)C1=C(c2ccccc2OCc2ccccc2)C[C@@H]2CC[C@H]1N2C(=O)NCc1cccc(F)c1,u,u,-3.4,-6.9,-0.2%,u
COc1ccccc1CC(=O)N1CCN(CCc2ccccc2)CC1,21.7%,u,0.6,0.4,3.2%,5.1
COC(=O)C12OCC34C(CC5C(C)=C(O)C(=O)CC5(C)C3C(O)C1O)OC(=O)C(OC(=O)/C=C(\C)C(C)C)C24 (centres undefined),0.0411µM*,0.058µM*,9.2,2.6,x,-98.2*
CCCCn1nnnc1C(CCc1ccccc1)N1CCC(n2c(=O)[nH]c3ccccc32)CC1 (centres undefined),11.6µM*,11.6µM*,-9.6,-17.3,x,-55.8*
Cc1ccc(C)c(NC(=O)CCNC(=O)N2C[C@H]3C[C@@H](C2)c2cccc(=O)n2C3)c1,8.8%,-1.0%,4.1,0.8,x,11.5
C=CCc1ccccc1OCCn1c(C2CC(=O)N(Cc3ccc(F)cc3)C2)nc2ccccc21 (centres undefined),16.4µM*,u,x,x,8.6%,x
O=C(Nc1ccc(F)c(Cl)c1)N(Cc1ccc2c(c1)OCO2)C1CCN(Cc2ccccc2)CC1,u,u,x,x,8.7%,x
CC(C)[C@@]1(NC(=O)[C@@H]2C[C@@H]3c4cccc5[nH]cc(c45)C[C@H]3N(C)C2)O[C@@]2(O)[C@@H]3CCCN3C(=O)[C@H](Cc3ccccc3)N2C1=O,26.6µM*!,18.8µM*!,7.2,4.7,3.6%,0.0
COc1cccc(NC2=NCCCS2)c1,12.1%,20.8%,-2.2,0.7,x,-1.9
CN(C)C/C=C(/c1ccc(Br)cc1)c1cccnc1,29.9µM*!,11.9µM*,-12.3,3.7,u,-19.9
SMILES,DT40 TDP1 CPT,DT40 TDP1 no CPT,CtBP-E1A blk,Six1-Eya2 blk,TDP1 inh,IL-1B inflam inh
CCCCC[C@@H]1CCCCC[C@@H](O)C[C@@H](O)[C@@H](O)/C=C/C(=O)O1,u,-34.1%,1.7,8.8,x,-14.7
NC(=O)CS(=O)C(c1ccccc1)c1ccccc1 (centres undefined),6.5%,-6.9%,x,x,1.2%,x
O=C1CN=C(c2ccc[nH]2)c2cc(Cl)ccc2N1,0.164µM*,0.0326µM*,x,-3.3,x,4.8
COc1ccc(C(=O)Nc2ccccc2-c2nnn(CC(=O)Nc3ccc4c(c3)OCCO4)n2)cc1,u,u,15.3,11.0,0.0%,-4.1
CCOP(=O)(OCC)C(Nc1cccc(C(F)(F)F)c1)c1ccc(C)cc1 (centres undefined),u,18.4µM*,-1.1,7.2,5.5%,-16.5
COC12C(COC(N)=O)C3=C(C(=O)C(C)=C(N)C3=O)N1CC1C2N1C (centres undefined),0.0517µM*,0.0651µM*,-0.7,-7.3,u,5.7
Cc1ccccc1NC(=O)c1cc(-c2ccccc2)n(CCCN2CCOCC2)c1C,-2.2%,-0.4%,-2.3,-10.7,5.1%,-5.4
Cc1ccc(N2CCN(C(=O)c3cn(CC4CCCCC4)nn3)C(C)C2)cc1 (centres undefined),18.4µM*,u,-18.6,-17.5,x,-5.4
COc1ccc(OCC(=O)N2CCN(C(C)C)CC2)cc1,-3.2%,-9.1%,-2.1,7.3,-9.8%,20.0
CC(C)c1ccc(C(O)P(=O)(OCc2ccccc2)c2ccc(N(C)C)cc2)cc1 (centres undefined),u,25.9µM*,-0.2,-4.7,3.6%,u
CC(=O)N1N=C(c2cccnc2)OC1c1ccccc1Cl (centres undefined),6.0%,-0.3%,1.9,-3.9,x,6.8
Cc1ccc(-c2nc3ncccc3o2)cc1NC(=O)c1cccc(OCC(C)C)c1,-27.9%,u,x,x,x,x
COc1ccc(NC(=O)Nc2ccc3c(c2)C(=O)N([C@H](C)CO)C[C@H](C)[C@@H](CN(C)Cc2ccc(Cl)c(Cl)c2)OCCCC[C@@H](C)O3)cc1,-16.9%,16.4µM*,0.0,-13.5,x,u
CC(C)=CCCC1(C)C=Cc2c(O)c3c(c(CC=C(C)C)c2O1)OC12C(=CC4CC1C(C)(C)OC2(C/C=C(/C)C(=O)O)C4O)C3=O (centres undefined),4.61µM*,3.66µM*,x,x,12.4%[56.1 µM],x
NC(Cc1ccc(Cl)cc1)c1csc(Nc2ccccn2)n1 (centres undefined),14.6µM*,13µM*,-68.2*,u,x,-66.2*
COc1ccccc1N1CCN(CCc2ccccc2)CC1,u,-6.3%,x,-13.4,x,-0.7
CCOC(=O)CC1c2ccccc2-n2nncc2CN1Cc1ccc(OC)cc1 (centres undefined),u,u,2.3,-0.3,x,8.6
Cc1ccccc1NC(=NCCCN1CC1)Nc1ccccc1C,2.06µM*,5.17µM*,16.1,18.0,x,u
O=c1[nH]c(=O)n(C2CCCCCC2)c(O)c1C=NC1CCN(Cc2ccccc2)CC1,-29.3%,u,-0.7,-3.3,-1.0%,u
CC1CCN(CC#CCOc2ccc(Cl)cc2)CC1,-23.7%,-5.7%,14.4,-0.3,x,-3.9
CCOP(=O)(OCC)OCC,2.5%,-16.0%,4.0,5.9,-0.2%,-17.4
